Laboratory results reported in the supplement of paper PMC11006884.
About 6,500 targets were measured; listed, in parts, are those with a hit and a random draw of the rest. About 2% of all pairs of compound and target were hits.

Compound: COC(=O)C#Cc1ccccc1 [methyl 3-phenylpropiolate]
Test: log2 ratio of iodoacetamide-alkyne labeling of the cysteine site, DMSO over compound (competition); higher = stronger covalent engagement of the cysteine by the compound, active = 1 or more
Conditions: 500 µM; treatment time 1 h; system: HEK293T cell lysate
How it was run: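 HEK293T lysate (2 mg/mL) was treated with DMSO or electrophile (500 µM, 1 h, ambient temperature), then iodoacetamide alkyne (1 h), clicked to sCIP-TMT reagents, pooled, trypsin-digested overnight at 37 °C, streptavidin-enriched and acid-eluted. Peptides were run on Orbitrap Eclipse LC-MS/MS with FAIMS and quantified in FragPipe. The log2 competition ratio per cysteine is mean control-channel over mean compound-channel reporter intensity. Duplicate channels and three replicates were used, and cysteines quantified in only one replicate were excluded.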

UniProt O00571, sequence (O00571 whole entry, looked up): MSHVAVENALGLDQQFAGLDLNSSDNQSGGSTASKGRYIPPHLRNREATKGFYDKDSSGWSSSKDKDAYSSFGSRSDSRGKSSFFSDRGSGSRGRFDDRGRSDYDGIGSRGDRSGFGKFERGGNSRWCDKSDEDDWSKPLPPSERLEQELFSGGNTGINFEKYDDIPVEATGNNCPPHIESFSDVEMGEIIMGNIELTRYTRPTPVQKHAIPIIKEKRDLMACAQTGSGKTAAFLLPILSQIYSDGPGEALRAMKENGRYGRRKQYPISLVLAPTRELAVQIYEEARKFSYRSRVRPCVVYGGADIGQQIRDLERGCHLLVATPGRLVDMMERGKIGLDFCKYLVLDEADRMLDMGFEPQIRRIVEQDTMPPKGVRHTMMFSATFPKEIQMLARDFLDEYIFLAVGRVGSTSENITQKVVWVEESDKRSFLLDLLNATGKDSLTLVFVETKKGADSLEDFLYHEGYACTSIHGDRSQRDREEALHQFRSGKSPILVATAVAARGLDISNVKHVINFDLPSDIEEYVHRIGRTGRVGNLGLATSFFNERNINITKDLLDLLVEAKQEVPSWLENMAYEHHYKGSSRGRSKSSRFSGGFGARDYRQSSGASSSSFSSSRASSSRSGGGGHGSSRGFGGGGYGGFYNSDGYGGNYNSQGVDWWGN
UniProt O15381, sequence (O15381 whole entry, looked up): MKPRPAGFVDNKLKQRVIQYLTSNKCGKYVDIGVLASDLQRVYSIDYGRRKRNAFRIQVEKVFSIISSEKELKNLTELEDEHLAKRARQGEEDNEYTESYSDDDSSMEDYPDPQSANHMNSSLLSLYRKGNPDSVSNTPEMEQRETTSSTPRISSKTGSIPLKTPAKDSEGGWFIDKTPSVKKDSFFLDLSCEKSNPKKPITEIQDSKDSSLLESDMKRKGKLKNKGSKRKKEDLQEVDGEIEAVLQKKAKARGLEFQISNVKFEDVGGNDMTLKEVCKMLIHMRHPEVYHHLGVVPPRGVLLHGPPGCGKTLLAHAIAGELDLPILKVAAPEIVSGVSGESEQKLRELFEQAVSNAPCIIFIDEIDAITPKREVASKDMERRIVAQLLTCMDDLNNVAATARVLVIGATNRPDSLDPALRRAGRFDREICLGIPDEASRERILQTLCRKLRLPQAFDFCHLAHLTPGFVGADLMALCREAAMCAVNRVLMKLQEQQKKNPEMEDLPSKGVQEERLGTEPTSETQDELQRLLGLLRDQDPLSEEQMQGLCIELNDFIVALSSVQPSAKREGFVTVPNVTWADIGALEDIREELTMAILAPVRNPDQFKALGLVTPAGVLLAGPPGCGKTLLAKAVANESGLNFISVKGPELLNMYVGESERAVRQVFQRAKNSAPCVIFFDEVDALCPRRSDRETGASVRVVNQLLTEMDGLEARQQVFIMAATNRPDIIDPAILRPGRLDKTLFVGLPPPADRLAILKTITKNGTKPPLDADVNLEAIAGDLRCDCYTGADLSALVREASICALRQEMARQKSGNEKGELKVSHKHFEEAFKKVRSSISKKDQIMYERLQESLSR
UniProt O60841, sequence (O60841 whole entry, looked up): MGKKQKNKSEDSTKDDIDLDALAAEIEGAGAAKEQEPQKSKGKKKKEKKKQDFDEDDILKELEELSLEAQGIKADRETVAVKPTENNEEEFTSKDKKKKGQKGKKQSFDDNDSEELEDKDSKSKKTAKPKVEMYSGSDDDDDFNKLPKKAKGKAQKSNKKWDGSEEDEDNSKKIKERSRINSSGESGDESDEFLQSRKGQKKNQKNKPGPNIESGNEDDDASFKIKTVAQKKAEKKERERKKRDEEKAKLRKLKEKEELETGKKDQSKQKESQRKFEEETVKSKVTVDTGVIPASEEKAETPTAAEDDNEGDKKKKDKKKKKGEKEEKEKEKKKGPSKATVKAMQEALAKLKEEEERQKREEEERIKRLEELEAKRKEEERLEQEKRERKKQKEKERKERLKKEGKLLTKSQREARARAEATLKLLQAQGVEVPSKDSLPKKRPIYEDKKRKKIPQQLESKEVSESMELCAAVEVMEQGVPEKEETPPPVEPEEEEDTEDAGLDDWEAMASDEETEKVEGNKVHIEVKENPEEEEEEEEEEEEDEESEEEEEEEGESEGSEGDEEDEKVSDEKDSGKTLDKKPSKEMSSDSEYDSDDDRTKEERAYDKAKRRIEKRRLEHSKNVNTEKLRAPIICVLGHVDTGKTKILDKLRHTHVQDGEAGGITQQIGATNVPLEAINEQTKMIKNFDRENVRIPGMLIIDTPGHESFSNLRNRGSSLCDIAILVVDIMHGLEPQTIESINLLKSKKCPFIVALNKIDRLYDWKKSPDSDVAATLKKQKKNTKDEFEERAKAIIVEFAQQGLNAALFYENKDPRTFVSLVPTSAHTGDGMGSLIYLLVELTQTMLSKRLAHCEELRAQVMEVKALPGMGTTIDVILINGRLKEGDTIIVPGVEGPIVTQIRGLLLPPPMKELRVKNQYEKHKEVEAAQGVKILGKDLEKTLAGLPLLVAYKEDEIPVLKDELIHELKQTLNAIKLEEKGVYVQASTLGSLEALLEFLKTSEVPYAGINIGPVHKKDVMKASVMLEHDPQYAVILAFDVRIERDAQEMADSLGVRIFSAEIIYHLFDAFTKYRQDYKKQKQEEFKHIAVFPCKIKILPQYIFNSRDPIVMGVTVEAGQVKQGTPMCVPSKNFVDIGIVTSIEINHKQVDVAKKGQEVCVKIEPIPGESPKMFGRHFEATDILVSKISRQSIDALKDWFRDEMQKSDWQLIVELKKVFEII
UniProt O00401, sequence (O00401 whole entry): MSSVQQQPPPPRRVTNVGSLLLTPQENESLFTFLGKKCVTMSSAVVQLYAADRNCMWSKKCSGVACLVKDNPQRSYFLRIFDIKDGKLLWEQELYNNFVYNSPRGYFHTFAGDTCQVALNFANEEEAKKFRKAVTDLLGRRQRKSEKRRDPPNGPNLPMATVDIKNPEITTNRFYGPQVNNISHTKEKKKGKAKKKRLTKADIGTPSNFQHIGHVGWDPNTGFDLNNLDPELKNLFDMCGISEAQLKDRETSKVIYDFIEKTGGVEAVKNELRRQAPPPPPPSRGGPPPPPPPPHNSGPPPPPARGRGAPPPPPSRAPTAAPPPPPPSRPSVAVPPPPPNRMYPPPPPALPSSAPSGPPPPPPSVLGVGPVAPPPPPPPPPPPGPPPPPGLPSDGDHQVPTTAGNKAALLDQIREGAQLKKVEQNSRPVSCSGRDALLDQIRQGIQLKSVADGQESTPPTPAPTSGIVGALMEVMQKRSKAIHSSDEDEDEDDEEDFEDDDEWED
UniProt O15213, sequence (O15213 whole entry, looked up): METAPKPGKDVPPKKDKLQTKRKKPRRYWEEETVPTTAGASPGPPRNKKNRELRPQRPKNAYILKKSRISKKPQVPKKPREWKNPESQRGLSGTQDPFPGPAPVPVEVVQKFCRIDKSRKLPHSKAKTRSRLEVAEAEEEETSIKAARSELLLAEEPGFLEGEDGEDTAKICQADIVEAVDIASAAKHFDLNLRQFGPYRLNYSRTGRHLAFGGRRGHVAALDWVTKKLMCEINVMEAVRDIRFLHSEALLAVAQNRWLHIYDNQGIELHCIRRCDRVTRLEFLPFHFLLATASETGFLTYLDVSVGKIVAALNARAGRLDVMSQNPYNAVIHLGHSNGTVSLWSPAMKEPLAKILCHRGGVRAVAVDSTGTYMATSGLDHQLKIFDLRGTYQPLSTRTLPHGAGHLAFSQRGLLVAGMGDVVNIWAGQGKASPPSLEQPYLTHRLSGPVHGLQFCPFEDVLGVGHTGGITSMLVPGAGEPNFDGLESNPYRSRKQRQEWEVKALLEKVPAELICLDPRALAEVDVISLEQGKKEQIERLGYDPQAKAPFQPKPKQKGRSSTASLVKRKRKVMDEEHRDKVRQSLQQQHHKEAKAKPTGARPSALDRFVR
UniProt O43823, sequence (O43823 whole entry, looked up): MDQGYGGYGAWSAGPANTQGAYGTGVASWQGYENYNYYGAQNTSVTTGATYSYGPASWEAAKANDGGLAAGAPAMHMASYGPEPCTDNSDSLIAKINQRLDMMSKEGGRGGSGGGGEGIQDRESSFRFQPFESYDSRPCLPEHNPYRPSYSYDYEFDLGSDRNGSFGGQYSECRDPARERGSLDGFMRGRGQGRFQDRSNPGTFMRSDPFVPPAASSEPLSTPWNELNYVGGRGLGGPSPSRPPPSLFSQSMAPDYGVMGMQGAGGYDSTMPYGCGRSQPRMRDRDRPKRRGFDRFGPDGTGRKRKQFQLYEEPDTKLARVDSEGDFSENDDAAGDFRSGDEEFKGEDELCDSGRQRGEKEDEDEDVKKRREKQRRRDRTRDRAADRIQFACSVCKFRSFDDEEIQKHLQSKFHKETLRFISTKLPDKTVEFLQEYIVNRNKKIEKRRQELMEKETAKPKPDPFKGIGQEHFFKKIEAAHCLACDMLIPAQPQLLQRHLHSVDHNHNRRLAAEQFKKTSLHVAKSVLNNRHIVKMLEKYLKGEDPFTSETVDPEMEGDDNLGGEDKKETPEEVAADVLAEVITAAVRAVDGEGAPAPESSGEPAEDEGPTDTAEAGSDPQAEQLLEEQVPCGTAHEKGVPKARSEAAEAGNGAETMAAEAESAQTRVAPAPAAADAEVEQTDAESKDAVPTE
UniProt O60551, sequence (O60551 whole entry): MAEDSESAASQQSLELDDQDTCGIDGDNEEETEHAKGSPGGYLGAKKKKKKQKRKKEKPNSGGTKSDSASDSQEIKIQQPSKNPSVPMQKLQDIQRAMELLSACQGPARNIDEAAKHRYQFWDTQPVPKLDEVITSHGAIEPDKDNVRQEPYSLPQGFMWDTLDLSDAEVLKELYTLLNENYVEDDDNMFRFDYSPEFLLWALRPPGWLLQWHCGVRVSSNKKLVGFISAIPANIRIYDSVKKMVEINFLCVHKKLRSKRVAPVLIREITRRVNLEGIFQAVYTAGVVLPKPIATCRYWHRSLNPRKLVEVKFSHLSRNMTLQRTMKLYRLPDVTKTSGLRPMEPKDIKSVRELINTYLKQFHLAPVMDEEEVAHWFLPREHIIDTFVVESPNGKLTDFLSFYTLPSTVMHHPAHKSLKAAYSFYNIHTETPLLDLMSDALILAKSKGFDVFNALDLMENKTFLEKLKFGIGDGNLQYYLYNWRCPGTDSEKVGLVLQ

| Target | log2 ratio of iodoacetamide-alkyne labeling |
| --- | --- |
| UniProt O15042_C291 | 1 (active) |
| EIF5B C720 (UniProt O60841) | 0.266 (inactive) |
| TBC1D4 C1277 (UniProt O60343) | 0.374 (inactive) |
| PFAS C1285 (UniProt O15067) | 1.36 (active) |
| USO1 C303 (UniProt O60763) | 0.712 (inactive) |
| UniProt O75947_C101 | 0.98 (inactive) |
| NUP155 C704 (UniProt O75694) | 0.168 (inactive) |
| ANKRD17 C210 (UniProt O75179) | 0.398 (inactive) |
| WASL C431 (UniProt O00401) | 1.06 (active) |
| GEMIN2 C63 (UniProt O14893) | 0.211 (inactive) |
| DNM1L C367 (UniProt O00429) | 0.986 (inactive) |
| UniProt O95071_C2267 | 0.736 (inactive) |
| ANKRD17 C58 (UniProt O75179) | 1.35 (active) |
| PHGDH C369 (UniProt O43175) | 1.78 (active) |
| IPO5 C750 (UniProt O00410) | 0.168 (inactive) |
| FLNB C455 (UniProt O75369) | 1.24 (active) |
| FLNB C2556 (UniProt O75369) | 0.079 (inactive) |
| ZZEF1 C2466 (UniProt O43149) | -0.132 (inactive) |
| UniProt O75153_C1196 | 0.492 (inactive) |
| DVL2 C412 (UniProt O14641) | 0.134 (inactive) |

| Target | log2 ratio of iodoacetamide-alkyne labeling |
| --- | --- |
| UniProt O75153_C88 | 0.201 (inactive) |
| NVL C192 (UniProt O15381) | 0.306 (inactive) |
| PSIP1 C204 (UniProt O75475) | 0.31 (inactive) |
| WDR46 C456 (UniProt O15213) | 0.493 (inactive) |
| HEXIM1 C79 (UniProt O94992) | 1.3 (active) |
| DDX3X C128 (UniProt O00571) | 0.406 (inactive) |
| UniProt O75153_C153 | 0.605 (inactive) |
| AKAP8 C275 (UniProt O43823) | 1.06 (active) |
| SART1 C645 (UniProt O43290) | 0.0232 (inactive) |
| PFAS C606 (UniProt O15067) | 1.53 (active) |
| SASH1 C406 (UniProt O94885) | 1.19 (active) |
| UniProt O94822_C498 | 0.086 (inactive) |
| NMT2 C104 (UniProt O60551) | 0.453 (inactive) |
| UniProt O14628_C178 | 1.09 (active) |
| DNM1L C446 (UniProt O00429) | 0.102 (inactive) |
| PRPF6 C698 (UniProt O94906) | 0.0824 (inactive) |
| TBC1D4 C6 (UniProt O60343) | 0.373 (inactive) |
| UniProt O43929_C16 | 0.153 (inactive) |
| TMEM189 C21 (UniProt A5PLL7) | 1.52 (active) |
